The test system of one test is CRL-7250. The experiment in a line: Cytotoxic Profiling of Annotated Libraries Using Quantitative High-Throughput Screening (AID 1296008). For max response: % is set by controls: 0 for no effect and ±100 for the full control effect. Note: nearly all actives have a fitted effect of over 60% in size. Note: potency is the fitted concentration of half-maximal effect. The note with it: Five cell lines viability, CellTiter-Glo ATP luminescence, 48-72 h; max response: hits give low values. The method, boiled down:
(§1)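 Compounds were pin-transferred onto cells and incubated 48 or 72 hr at 37 degree Celsius, 95% humidity. CellTiter-Glo was added, plates sat 10 min at room temperature, then ATP-coupled luminescence was imaged as the viability read-out.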
On the technique in general: ATP-based viability assays read luminescence as a measure of living cells.

In another test the test system is HEK293. The test is described as above. As to conditions: Five cell lines viability, CellTiter-Glo ATP luminescence, 48-72 h; max response: hits give low values. The method, boiled down: as §1
Test [1] deals with HaCat. Described as above. As to conditions: Five cell lines viability, CellTiter-Glo ATP luminescence, 48-72 h; max response: hits give low values. In short, it runs like this:
as §1

In a further test the test system is KB-3-1. Described as above. The note with it: Five cell lines viability, CellTiter-Glo ATP luminescence, 48-72 h; max response: hits give low values. The method, boiled down:
as §1

Test [2] relates to NIH3T3. The test is described as above. As to conditions: Five cell lines viability, CellTiter-Glo ATP luminescence, 48-72 h; max response: hits give low values. In short, it runs like this: as §1
In test [3] the test system is HACAT. The experiment in a line: qHTS assay to identify novel small-molecules to repurpose for Merkel cell carcinoma treatment (AID 1296009). Note: nearly all actives have a fitted effect of over 60% in size. The note with it: MCC and control cell lines, CellTiter-Glo viability, 72 h; at 44.8 µM (top of the series) unless noted. In short, it runs like this: (§2)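 Cells exposed to NPC (8-point) and MIPE (11-point) compound dilutions for 72 hr at 37 degree celsius; viability read by CellTiter-Glo luminescence, normalized to no-cell and DMSO in-plate controls.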
(In general: Quantitative high-throughput screening tests each substance at several concentrations.)

Test [4] has as its system NIH3T3. The description is as above. As to conditions: MCC and control cell lines, CellTiter-Glo viability, 72 h; at 44.8 µM (top of the series) unless noted. In short, it runs like this:
as §2

The test system of another test is C33A. The experiment in a line: Primary qHTS to identify gynecologic anti-cancer compounds using libraries of approved drugs and bioactive compounds (AID 1345084). Note: % is set by controls: 0 for no effect and ±100 for the full control effect; nearly all actives have a fitted effect of over 55% in size. The note with it: Gynecologic cancer cell panel viability, ATPlite luminescence, 48 h; series mostly up to 57.5 µM. In short, it runs like this:
(§3)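 In this quantitative HTS, cell killing is estimated from loss of ATP-dependent luciferase light. Cells see five compound concentrations over a 48 h exposure.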

In a further test the test system is CAOV3. The description is as above. As to conditions: Gynecologic cancer cell panel viability, ATPlite luminescence, 48 h; series mostly up to 57.5 µM. The method, boiled down:
as §3

For a further test, the system named is CASKI. The description is as above. The note with it: Gynecologic cancer cell panel viability, ATPlite luminescence, 48 h; series mostly up to 57.5 µM. In short, it runs like this:
as §3

Another test relates to Es-2. The description is as above. The note with it: Gynecologic cancer cell panel viability, ATPlite luminescence, 48 h; series mostly up to 57.5 µM. The method, boiled down:
as §3

Another test has as its system HeLa. Described as above. As to conditions: Gynecologic cancer cell panel viability, ATPlite luminescence, 48 h; series mostly up to 57.5 µM. The method, boiled down: as §3
The subject of a further test is Hek293T. The test is described as above. The note with it: Gynecologic cancer cell panel viability, ATPlite luminescence, 48 h, control line for the selectivity index; series mostly up to 57.5 µM. The method, boiled down:
as §3

In another test the test system is JEG-3. The description is as above. The note with it: Gynecologic cancer cell panel viability, ATPlite luminescence, 48 h; series mostly up to 57.5 µM. The method, boiled down: as §3
The test system of the next test is OV90. The test is described as above. As to conditions: Gynecologic cancer cell panel viability, ATPlite luminescence, 48 h; series mostly up to 57.5 µM. In short, it runs like this: as §3

Results filed as inconclusive are left out. Values without a mark were called inactive. Active and inactive are the calls of the source. Calls come from the whole dose curve; as a rule, active = well fitted curve in the direction sought with a large enough effect; inconclusive = small, poorly fitted or top-dose-only effect, or another doubt; inactive = no such curve, though single readings can be large; an effect the other way counts as inactive or inconclusive.

Turning to `C[C@@H]1O[C@@H](O[C@H]2[C@H](Oc3cc(O)c(C(=O)CCc4ccc(O)cc4)c(O)c3)O[C@H](CO)[C@@H](O)[C@@H]2O)[C@H](O)[C@H](O)[C@H]1O`, the values for the max response with CRL-7250 and in the test on HEK293 were 2.09% and -1.52%, respectively. Also, the molecule was called inactive in the test on HaCat [1], in the test with KB-3-1, in the test with NIH3T3 [2], in the test on HACAT [3], in the test on NIH3T3 [4] and with CASKI. Also, the Potency result in the test with C33A, in the test with CAOV3, with Es-2, in the test with HeLa, in the test with Hek293T and in the test on JEG-3 was “inactive” in each case. Further, the Potency result in the test with OV90 was “inactive”.
In the case of `O=C(O)/C=C/c1ccc2occc2c1O[C@@H]1O[C@H](CO)[C@@H](O)[C@H](O)[C@H]1O`, the max response in the test on CRL-7250 is -6.75%; in the test with HEK293, 1.57%. The result with HaCat [1], in the test with KB-3-1, in the test on NIH3T3 [2], in the test on HACAT [3], in the test with NIH3T3 [4] and in the test with CASKI was inactive. Besides, the Potency entry with C33A, with CAOV3, with Es-2, in the test with HeLa, in the test on Hek293T and with JEG-3 was “inactive” throughout. Further, the Potency result in the test with OV90 was “inactive”.
On to `C[C@]1(OC(=O)/C=C/c2ccccc2)C[C@@H](O)[C@]2(O)C=CO[C@@H](O[C@@H]3O[C@H](CO)[C@@H](O)[C@H](O)[C@H]3O)[C@@H]21`, for which the values for the max response in the test on CRL-7250, in the test on HEK293 and in the test on KB-3-1 were -4.65%, 3.08% and 8.76%, respectively. Also, the result in the test with HaCat [1], in the test on NIH3T3 [2] and in the test on CASKI was inactive. In addition, the outcome in the test with HACAT [3] and with NIH3T3 [4] was “inactive [at 17.4 µM]” throughout. Further, the Potency result in the test with C33A, with CAOV3, with Es-2, in the test on HeLa, in the test with Hek293T and in the test on JEG-3 was “inactive” throughout. Further, in the test on OV90, the Potency entry is “inactive”.
With `COc1ccc2[nH]c(S(=O)Cc3ncc(C)c(OC)c3C)nc2c1` (stereo unspecified), the max response with CRL-7250 is -15.2%; with HEK293, 3.04%; in the test on KB-3-1, 6.01%. Also, the molecule was called inactive in the test on HaCat [1], in the test on NIH3T3 [2], with HACAT [3], in the test with NIH3T3 [4] and with CASKI. For the same molecule, the Potency result in the test with C33A, with CAOV3, in the test on Es-2, in the test with HeLa, with Hek293T and in the test with JEG-3 was “inactive” throughout. Further, the Potency result in the test with OV90 is “inactive”.
Consider `CC(O)/C=C/C1(O)C(C)C(O)C(O[C@@H]2O[C@H](CO)[C@@H](O)[C@H](O)[C@H]2O)CC1(C)C` (stereo partly specified), for which the max response in the test on CRL-7250 is -7.69%; in the test on HEK293, -15.2%; in the test on KB-3-1 it was 0.447%. Besides, the molecule was classed as inactive in the test with HaCat [1], in the test on NIH3T3 [2] and with CASKI. In addition, the outcome in the test on HACAT [3] and in the test on NIH3T3 [4] was “inactive [at 17.4 µM]” in each case. Further, the Potency result in the test on C33A, with CAOV3, in the test on Es-2, in the test with HeLa, in the test on Hek293T and with JEG-3 was “inactive” in each case. Also, the Potency result with OV90 was “inactive”.
Take `CC1=CC(=O)[C@]2(O[C@@H]3O[C@@H](C)[C@H](O)[C@@H](O)[C@H]3O)C=CO[C@@H](O[C@@H]3O[C@H](CO)[C@@H](O)[C@H](O)[C@H]3O)[C@H]12`: the molecule was called inactive in the test on CRL-7250, in the test on HaCat [1], in the test with KB-3-1, in the test with NIH3T3 [2] and in the test with CASKI. The max response in the test with HEK293 was -3.6%. Moreover, the outcome with HACAT [3] and in the test with NIH3T3 [4] was “inactive [at 17.4 µM]” in each case. In addition, the Potency result in the test on C33A, in the test with CAOV3, in the test with Es-2, in the test with HeLa, in the test with Hek293T and with JEG-3 was “inactive” in each case. Besides, in the test on OV90, the Potency result was “inactive”.
Regarding `CC(C)=CCc1cc(O[C@@H]2O[C@H](CO[C@@H]3OC[C@](O)(CO)[C@H]3O)[C@@H](O)[C@H](O)[C@H]2O)ccc1O`, the max response with CRL-7250 is -4.68%; with HEK293, 1.91%. Besides, the molecule was classed as inactive with HaCat [1], in the test on KB-3-1, with NIH3T3 [2] and with CASKI. The outcome in the test on HACAT [3] and with NIH3T3 [4] was “inactive [at 17.4 µM]” in each case. Further, the Potency entry with C33A, in the test with CAOV3, with Es-2, in the test on HeLa, with Hek293T and in the test on JEG-3 was “inactive” throughout. Moreover, in the test on OV90, the Potency entry is “inactive”.
Take `COc1ccc(C2(O)c3ccccc3NC(=O)C2OC)cc1` (stereo unspecified): the max response is -6.47% with CRL-7250, 1.57% with HEK293 and 5.23% in the test with KB-3-1. Further, the molecule was called inactive in the test on HaCat [1], in the test with NIH3T3 [2], with HACAT [3], in the test on NIH3T3 [4] and in the test with CASKI. Further, the Potency result with C33A, with CAOV3, in the test on Es-2, with HeLa, in the test on Hek293T and in the test on JEG-3 was “inactive” each time. In addition, the Potency entry in the test on OV90 is “inactive”.
As to `O=c1[nH]ccc2nc(-c3ccc(CN4CCC(c5nc(-c6ccccn6)n[nH]5)CC4)cc3)c(-c3ccccc3)cc12`, the outcome with CRL-7250, in the test with HaCat [1], in the test with NIH3T3 [2], in the test with HACAT [3], with NIH3T3 [4] and in the test on CASKI was inactive. In the test on HEK293, the Potency was 5.17 µM (active). Further, in the test on KB-3-1, the max response was -16.7%. Moreover, the Potency entry in the test on C33A, in the test on CAOV3, with Es-2, with HeLa, with JEG-3 and with OV90 was “inactive” throughout.
`CC(C)(O)C1CCC2(C)CCCC(C)(O)C2C1` (stereo unspecified): the max response in the test with CRL-7250 is -27.4%; in the test with HEK293 it was 2.93%; with KB-3-1, 8.99%. For the same molecule, the call with HaCat [1], in the test on NIH3T3 [2], with HACAT [3], in the test on NIH3T3 [4] and with CASKI was inactive. For the same molecule, the Potency entry in the test with C33A, with Es-2, in the test with HeLa, in the test with Hek293T, with JEG-3 and with OV90 was “inactive” each time.
Turning to `Cc1ccc([C@@H]2CC=C(C(=O)O)[C@H](c3ccc(C(C)(C)C)cc3)N2S(=O)(=O)c2ccc(C)cc2)cc1`, the molecule was classed as inactive in the test on CRL-7250, in the test on HaCat [1], in the test with NIH3T3 [2], in the test on HACAT [3], in the test on NIH3T3 [4] and in the test with CASKI. The max response with HEK293 was -30.1%; in the test with KB-3-1, 3.45%. Moreover, the Potency result in the test with C33A, in the test on Es-2, in the test with HeLa, with Hek293T, with JEG-3 and in the test on OV90 was “inactive” throughout.
As for `O=C1C(Cl)=C(N2CCOCC2)C(=O)N1c1ccc(Cl)c(Cl)c1`, the outcome with CRL-7250, in the test with HaCat [1], with KB-3-1, with NIH3T3 [2] and with CASKI was inactive. The max response in the test on HEK293 was -3.24%. Besides, the outcome with HACAT [3] and in the test on NIH3T3 [4] was “inactive [at 17.4 µM]” in each case. Also, the Potency entry in the test with C33A, in the test on Es-2, with HeLa, with Hek293T, in the test with JEG-3 and in the test with OV90 was “inactive” each time.

Source of the values: PubChem BioAssay (NCATS).
